# Screening data: PubChem, several laboratories
# Hits are enriched below; roughly 22% of the tested compounds scored in any of these assays.
# CYP2C19 inhib – blockers of cytochrome P450 2C19 activity – biochemical, luminescence, ADME assay, primary screen; inhibition, % at 5 µM; CYP2C19 Supersomes, luciferin-H EGE luminescence, 30 min; 96,000 tested, 21% active;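 active = CYP2C19 inhibition above a set limit at 5 µM in the primary screen, cut at about 50% in these data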;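 also: plate controls were negative control wells for no effect and 2.5 mM tranylcypromine positive control for full effect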
# CYP2C19 act – human CYP2C19 activators, primary screen, biochemical, luminescence | Cytochrome P450 2C19 (Homo sapiens), P33261 | 96,000 tested, under 10 active | activation factor at 5 µM | recombinant CYP2C19, luciferin-H EGE luminescence; active compounds read high; 0 = fully inhibited enzyme, 1 = untreated enzyme;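 active = activation factor of at least 2 at 5 µM in the primary screen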;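 also: 0 = wells with 2.5 mM tranylcypromine and 1 = vehicle-only wells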
# Measles CPE – compounds protecting cells from measles virus cytopathic effect, primary screen, measles RdRp inhibitor project, single point, MLSMR library, absorbance | protection (pct of control), % at 4 µM | AID 841, 2007 | Measles virus-infected cells, CPE protection | 140,000 tested, 1.5% active; in the data active = protection mostly above about 24%, no sharp cut-off; inactive = mostly below about 26%
# CYP2C9 act – human CYP2C9 activators, primary screen, biochemical, luminescence. Cytochrome P450 2C9 (Homo sapiens), P11712. recombinant CYP2C9, luciferin-H conversion; active compounds read high; factor 1 = untreated enzyme, 0 = blocked. activation factor at 5 µM. 96,000 tested, 1.4% active. AID 1024, 2008;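 active = activation factor of 2 or more for CYP2C9 at a 5 µM dose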;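 also: 0 = sulfaphenazole-blocked wells and 1 = vehicle-only wells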
# Target sequence (P11712 whole entry, looked up): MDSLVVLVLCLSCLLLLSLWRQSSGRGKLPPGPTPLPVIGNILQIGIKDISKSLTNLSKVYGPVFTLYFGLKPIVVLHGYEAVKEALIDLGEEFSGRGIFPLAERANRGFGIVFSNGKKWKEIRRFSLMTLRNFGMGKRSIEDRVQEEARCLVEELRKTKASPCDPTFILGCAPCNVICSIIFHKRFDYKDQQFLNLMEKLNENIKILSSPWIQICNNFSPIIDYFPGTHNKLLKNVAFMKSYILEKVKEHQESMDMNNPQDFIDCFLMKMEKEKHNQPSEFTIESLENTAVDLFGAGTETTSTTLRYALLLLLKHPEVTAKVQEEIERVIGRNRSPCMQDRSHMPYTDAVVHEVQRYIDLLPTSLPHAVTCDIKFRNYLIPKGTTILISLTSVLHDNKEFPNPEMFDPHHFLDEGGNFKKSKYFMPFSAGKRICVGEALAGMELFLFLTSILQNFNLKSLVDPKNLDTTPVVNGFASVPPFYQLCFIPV
# CYP2C9 inhib – blockers of cytochrome P450 2C9 activity – biochemical, luminescence, ADME assay, primary screen; P11712; CYP2C9 Supersomes, luciferin-H conversion; inhibition, % at 5 µM; 96,000 tested, 20% active; AID 777, 2007;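 active = blocking of liver enzyme CYP2C9 beyond about 50% at 5 µM, limit read from the data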
# Numbers without * were called inactive; x = not tested or not shown.
SMILES,CYP2C19 inhib,CYP2C19 act,Measles CPE,CYP2C9 act,CYP2C9 inhib
O=C(Nc1cccc(Cl)c1N1CCCC1)c1cc2ccccc2o1,24.7,0.8,3.3,0.4,63.9*
CCOc1ccccc1C1CC(=O)NC(SCC(=O)Nc2nccs2)=C1C#N (stereo unspecified),60.1*,0.4,9.9,0.3,67.0*
O=C(CN1CCc2ccccc2C1)Nc1ccccc1N1CCCCCC1,90.0*,0.1,12.9,0.3,72.6*
Cc1nnc(SCC(=O)N2c3ccccc3CC2C)s1 (stereo unspecified),69.4*,0.3,31.0,0.9,14.5
CN(Cc1ccccc1)c1nc(N)c([N+](=O)[O-])c(Nc2cccc(F)c2)n1,38.1,0.6,9.0,0.2,78.6*
O=c1c2ccccc2nc(-c2ccccc2)n1CCCN1CCOCC1,-14.4,1.1,25.5*,1.2,-21.6
CC(C)NC(=O)C(=O)NC1CCCCCC1,12.9,0.9,3.2,1.1,-6.2
O=C(CSc1ncn(-c2ccccc2)n1)N1CCN(c2ccccc2)CC1,63.6*,0.4,20.3,0.4,58.6*
Cc1cc(=S)cc(C)n1CCCn1ccnc1,-8.1,1.1,3.8,1,2.2
NC(=O)c1ccccc1NC(=S)NC(=O)CCc1ccccc1,x,x,0.0,x,x
CCC(Sc1nc2c(cnn2-c2ccc(Cl)cc2)c(=O)[nH]1)C(=O)OC (stereo unspecified),3.5,1,6.6,0.7,29.0
COC(=O)c1cc(=O)n(Cc2ccco2)c(=Nc2ccc(F)c(Cl)c2)s1,64.1*,0.4,12.3,0.3,68.9*
CCOC(=O)c1c(NC(=O)C2COc3ccccc3O2)sc2c1CC(C)(C)NC2(C)C (stereo unspecified),x,x,47.0*,x,x
COc1cccc2cc(C(=O)C3=C(O)C(=O)N(CCN4CCOCC4)C3c3cccs3)oc12 (stereo unspecified),-10.3,1.1,29.3,1.2,-22.0
COc1ccc(C(NC(=O)CNC(C)=O)C(=O)Nc2ccc3c(c2)OCCO3)cc1 (stereo unspecified),16.1,0.8,17.0,0.9,5.3
CCN(CC)S(=O)(=O)c1ccc2oc(C(=O)NCCCN3CCOCC3)c(C)c2c1,20.7,0.8,4.8,0.8,22.7
O=c1[nH]c(CSc2nnc(-c3ccco3)n2-c2ccccc2)nc2sc3c(c12)CCC3,38.2,0.6,x,0.7,26.7
COc1ccccc1NC(=S)NNC(=O)c1nn(C)c(C)c1Cl,28.6,0.7,6.3,0.9,9.6
CCOC(=O)c1c(NC(=O)CN(CC)CC)sc2c1CCC2,12.4,0.9,3.1,0.5,52.2*
CSc1cccc(NC(=O)CN(C)S(=O)(=O)c2ccccc2)c1,86.1*,0.1,6.7,0.8,19.8
Cn1c(=O)[nH]c(=O)c2c1nc(N1CCOCC1)n2CC(O)COc1ccccc1 (stereo unspecified),18.1,0.8,1.4,0.2,75.4*
COCC(=O)N1CCN(c2ccc([N+](=O)[O-])cc2)CC1,25.5,0.7,31.8,1,3.0
Cc1ccc(NC(=O)CSC(N)=O)cc1Cl,29.6,0.7,6.5,0.6,42.3
CCCOc1ccc2oc(=O)c3c(c2c1)CCCN3C(=O)CN1CCc2ccccc2C1,88.8*,0.1,3.6,0.4,63.9*
CCN1C(=O)c2cccc3c(S(=O)(=O)Nc4ccccc4)ccc1c23,60.3*,0.4,1.0,0,100.3*
SMILES,CYP2C19 inhib,CYP2C19 act,Measles CPE,CYP2C9 act,CYP2C9 inhib
CC(C)(C)n1nnnc1C(c1cccs1)N1CCN(C(=O)c2ccco2)CC1 (stereo unspecified),34.2,0.7,7.7,0.6,40.9
CCOC(=O)c1c(NC(=O)CSc2nnc(-c3ccco3)o2)sc(C(C)=O)c1C,14.5,0.9,10.4,0.3,69.7*
CCc1c(C)nc2ncnn2c1N1CCC(C(=O)Nc2cccc(C(C)=O)c2)CC1,54.4*,0.5,9.6,0.2,76.5*
CCOC(=O)Nc1sc(C(=O)N(CC)CC)c(C)c1C(=O)OCC,49.8,0.5,2.2,0.3,68.6*
COc1ccc(NC(=O)CN2c3cccc4cccc(c34)S2(=O)=O)cc1,17.7,0.8,10.6,2.8*,-183.6
CN=C(Nc1ccc2c(c1)OCO2)SC1CC(=O)N(c2ccccc2)C1=O (stereo unspecified),x,x,23.9,x,x
Clc1cccc(-c2nnc(SC/C=C/c3ccccc3)n2Cc2ccco2)c1,64.7*,0.4,1.9,0.3,67.4*
Cc1ccc2c(CSc3nnc(C4CC4)n3N)cc(=O)oc2c1,78.5*,0.2,15.4,0.9,10.1
COc1ccc(C(=O)NCc2ccc3c(c2)OCO3)cc1S(=O)(=O)N(C)Cc1ccccc1,x,x,2.8,x,x
CCOc1ccc(-c2nnn(CC(=O)NCc3ccco3)n2)cc1,23.0,0.8,3.6,0.8,18.9
Cc1c(C(=O)COC(C)(C)C)[nH]c2ccccc12,54.7*,0.5,36.0,1.1,-8.3
CCC(C(=O)OCC(=O)Nc1c(Cl)cccc1Cl)c1ccccc1 (stereo unspecified),x,x,3.4,x,x
COc1ccccc1OCC(=O)Nc1ccc(S(=O)(=O)Nc2nc(C)cc(C)n2)cc1,37.5,0.6,12.0,0.3,70.1*
CCOC(=O)CNC(=O)CN1C(=O)CCS(=O)(=O)c2ccccc21,x,x,6.5,x,x
COc1ccccc1-n1cnc2cc(C(=O)NC3CCCC3)ccc21,x,x,21.0,x,x
CCc1ccc(C2=NN(C(=O)OC)C(O)(C(F)(F)F)C2)cc1 (stereo unspecified),22.3,0.8,16.8,0.9,9.0
O=C(CSc1ncn[nH]1)NCCOc1ccccc1,38.6,0.6,24.0,0.9,10.7
CC(C)Oc1ccc(NC(=O)c2ccncc2)cc1,86.6*,0.1,17.0,0.1,89.8*
Cc1ccc(N(CC(N)=O)C2SC(=O)N(Cc3cccc(C(=O)O)c3)C2=O)cc1 (stereo unspecified),12.6,0.9,6.0,0.9,5.5
O=C(Nc1c(C(=O)Nc2cccc(F)c2)oc2ccccc12)c1ccc2c(c1)OCO2,7.9,0.9,4.4,0.9,14.9
O=C(NCc1ccc(F)cc1)c1cnc2sccn2c1=O,39.7,0.6,x,1.2,-18.9
S=C(NCCc1ccccn1)NC1CCCCC1,x,x,7.9,x,x
CCn1c(SCC(=O)c2ccccc2)nc2c(c1=O)SC(C)C2 (stereo unspecified),37.8,0.6,6.6,0.1,89.9*
CCCCn1nc2cc(C(=O)NCCCCc3ccccc3)ccc2c1OCC,17.7,0.8,4.5,0.8,15.0
O=C(COC(=O)/C=C/c1cccc(Br)c1)NCCC1=CCCCC1,x,x,8.9,x,x
COc1ccc(N2CCN(C(=O)c3ccc(NS(=O)(=O)c4ccc(F)cc4)cc3)CC2)cc1,23.7,0.8,17.7,0.1,90.6*
